# Source: PubChem (Bradner/Qi Labs at DFCI)
# Many of the other results were omitted from the sample, so hits are more common in it than they were.
# CBX7 AlphaScr = CBX7 chromodomain binding inhibitors, primary screen, biochemical, AlphaScreen; AlphaScreen His6-CBX7 / biotin-H3K27me3 peptide binding; hits give low values; normalised signal (fraction of DMSO) (concentration not given with the values); hit rate 1.1% among 66,000; Chromobox protein homolog 7 (Homo sapiens), O95931; in the data active = normalised signal below about 0.5
# Target sequence (O95931 whole entry, looked up): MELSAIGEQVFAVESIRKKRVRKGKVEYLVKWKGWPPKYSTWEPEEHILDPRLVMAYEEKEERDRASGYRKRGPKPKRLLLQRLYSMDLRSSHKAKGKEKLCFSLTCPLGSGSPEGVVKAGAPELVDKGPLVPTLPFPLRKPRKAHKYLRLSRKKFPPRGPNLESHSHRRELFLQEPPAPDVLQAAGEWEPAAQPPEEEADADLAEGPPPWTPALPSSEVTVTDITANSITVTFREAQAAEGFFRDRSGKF
# Starred values were filed as active, the others as inactive.
SMILES,CBX7 AlphaScr
CCN(Cc1ccccc1)S(=O)(=O)c1ccc(C(=O)Nc2nnc(-c3ccc(OC)cc3)o2)cc1,1.2
CCc1ccc2oc(-c3ccc(NC(=O)c4cc(OC)cc(OC)c4)cc3)nc2c1,0.95
N#Cc1ccc(NC(=O)c2nn3c(C(F)(F)F)cc(-c4cccs4)nc3c2Br)cc1,1
CCCCN(C)S(=O)(=O)c1ccc(C(=O)Nc2nnc(-c3ccccc3Cl)o2)cc1,0.91
COc1ccc(-n2ccnc2SCC(=O)Nc2cc(Cl)ccc2OC)cc1,1.1
C=CCN(CC=C)S(=O)(=O)c1ccc(C(=O)Nc2nnc(CC)o2)cc1,0.064*
Oc1ccccc1-c1nc(-c2ccc(F)cc2)c(-c2ccc(F)cc2)[nH]1,0.7
COc1ccc(CNc2sc3c(c2C(=O)Nc2ccc(OC)cc2)CCCC3)cc1,0.52
Cc1cc(C)cc(NC(=O)C2CCN(c3ccc(N4CCOCC4)nn3)CC2)c1,0.96
CC(=O)N1CCc2cc(S(=O)(=O)NC(C(=O)Nc3ccc(C)cc3)C(C)C)ccc21 (configuration not stated),1
c1nc(Oc2ccc3c4c2CCCN4CCC3)c2c3c(sc2n1)CCCC3,0.27*
COc1ccc(-c2cc3ccccc3n2CC(O)CN2CCCCC2)cc1 (configuration not stated),0.86
Cc1oc(-c2cccc(Cl)c2)nc1CS(=O)(=O)CC(=O)NCCCOC(C)C,0.97
CCOc1ccc2nc(N3CCCC(C(=O)NCCCN4CCN(CC)CC4)C3)sc2c1 (configuration not stated),0.44*
COc1ccc(NC(=O)c2cc(-c3ccc(F)cc3)on2)cc1,1.1
O=C1CC(N2CCC(O)CC2)C(=O)N1c1ccccc1 (configuration not stated),1.1
O=C1C2=C(Nc3ccccc3SC2c2cccs2)c2ccccc21 (configuration not stated),0.4*
Cc1ccc(-n2c(Cc3cccn3C)nnc2SCC(=O)Nc2ccc(Cl)cc2)cc1,0.91
COc1ccc(-c2nnc(NC(=O)c3ccc(S(=O)(=O)N(C)C4CCCCC4)cc3)o2)cc1,0.92
COc1ccc(CCNc2oc(COc3ccc(C)cc3)nc2C#N)cc1OC,0.48*
CCOC(=O)c1c(NC(=O)c2c(OC)cccc2OC)sc2c1CCCCCC2,1.1
COc1ccc(Cl)cc1NC1c2ccccc2C(=O)N1Cc1ccccc1 (configuration not stated),0.53
CCOC(=O)c1cc(-c2ccc(OC)cc2)n(CCC(=O)NCc2ccccc2)c1C,0.9
COc1ccc(C(=O)Nc2nc(-c3ccccc3)cs2)cc1OC,0.83
Cc1ccc(-n2c(Cc3cccn3C)nnc2SCC(=O)Nc2ccc(F)cc2)cc1,0.96
SMILES,CBX7 AlphaScr
O=C(CS(=O)(=O)c1nc(-c2ccccc2)cn1-c1ccc(Cl)cc1)Nc1ccccc1,0.86
Cc1ccc(-n2nc3c(c2NC(=O)COc2ccc(Cl)cc2Cl)CS(=O)(=O)C3)cc1,1.1
COc1cccc(Nc2nc(-c3ccc(C)cc3)cs2)c1,0.67
COc1cccc(-c2nn(C)c3sc(C(=O)Nc4ccc(F)c(Cl)c4)cc23)c1,1
COc1cc(-c2nc(-c3ccccc3)c(-c3cccs3)[nH]2)cc(OC)c1O,0.48*
N#Cc1nc(COc2ccc(F)cc2)oc1N1CCCCCC1,0.5*
CN(C1CCCCC1)S(=O)(=O)c1ccc(C(=O)Nc2ccc(-c3nc4ccccc4[nH]3)cc2)cc1,1
Cc1ccc(Cc2c(C)nc3c(C(=O)N4CCN(c5cccc(C)c5)C(C)C4)cnn3c2C)cc1 (configuration not stated),0.63
O=C(O)c1cccc(Nc2ncnc3[nH]ncc23)c1,1
c1ccc(-c2nnc3ccc(N4CCCC4)nn23)cc1,0.94
COc1ccccc1-c1cc(C(=O)N2CC3(C)CC2CC(C)(C)C3)no1 (configuration not stated),0.69
Cn1cnc2cc(NS(=O)(=O)c3ccccc3)ccc21,1
Cc1ccc2[nH]c3c(c2c1)CCCC3NCc1ccc(Cl)cc1 (configuration not stated),0.49*
COc1ccc(OCc2nc(C#N)c(N3CCOCC3)o2)cc1,1
CCN(CC)S(=O)(=O)c1ccc(C(=O)Nc2nnc(-c3ccccc3Cl)o2)cc1,1
CCOC(=O)c1cnc2ccc(C)cc2c1Nc1ccc(N2CCOCC2)cc1,0.89
COc1ccc(-c2noc(COc3ccc(Cl)cc3Br)n2)cc1OC,1.1
COc1cccc(-c2cc(C(=O)Nc3ccc(Br)cc3)no2)c1,1.1
Cc1ccc([N+](=O)[O-])cc1-c1[nH]c(-c2ccc(F)cc2)nc1-c1ccccc1,0.48*
COc1ccc(CNc2cc(C)nc3c(-c4ccc(OC)c(OC)c4)c(C)nn23)cc1,0.92
CN(C)c1oc(-c2ccc(Cl)cc2)nc1P(=O)(c1ccccc1)c1ccccc1,1
O=C(CS(=O)(=O)c1nc(-c2ccccc2)cn1-c1ccc(Cl)cc1)Nc1ccccc1F,0.48*
Cc1ccc(OCc2nc(C#N)c(N3CCN(Cc4ccccc4)CC3)o2)cc1,0.46*
O=C(Nc1nnc(-c2ccccc2Cl)o1)c1ccc(S(=O)(=O)N2CCCC2)cc1,0.89
Cc1ccc(C)c(CN2C(=O)c3ccccc3Sc3ccc(C(=O)NCc4cccnc4)cc32)c1,0.94
SMILES,CBX7 AlphaScr
O=C(CC(C(=O)N1CCc2ccccc21)n1ccnc1)NC(c1ccccc1)c1ccccc1 (configuration not stated),0.45*
Cc1cccc(NC(=O)CSc2nccn2-c2ccc(Cl)cc2)c1,0.45*
COc1ccc(-c2nn(C)c3sc(C(=O)NCCc4cccc(C)c4)cc23)cc1OC,1
COc1cccc(-c2nnc(NC(=O)c3ccc(S(=O)(=O)N4CCOCC4)cc3)o2)c1,0.7
CCCN(CCC)CC(O)CN(c1ccccc1)S(=O)(=O)c1ccccc1 (configuration not stated),1.4
COc1ccc(CNC(=O)C2CCN(Cc3nc(-c4ccccc4F)oc3C)CC2)cc1,1.1
COc1ccc(CCNc2oc(COc3ccc(F)cc3)nc2C#N)cc1OC,0.55
COc1ccc(-n2cnc3cc(NCc4ccc(OC)c(OC)c4)ccc32)cc1,0.96
CCn1c(CCCNC(=O)Cc2ccccc2)nc2ccccc21,1.1
Fc1cccc(Cl)c1-c1noc(-c2cc(-c3ccncc3)nc3ccccc23)n1,0.92
Cc1ccc2nc(-c3ccccc3)c(Nc3ccc4c(c3)OCCO4)n2c1,1.1
CCCCOc1ccc(N2C(=O)CC(N3CCN(c4ccc(F)cc4)CC3)C2=O)cc1 (configuration not stated),1.1
Oc1ccc(Nc2nc(-c3ccc(Cl)cc3)cs2)cc1,0.44*
Clc1ccccc1-c1nc(NCc2ccccc2)nc2ccc(Br)cc12,1.5
CCCN1Cc2cccc(C(=O)Nc3ccccc3Cl)c2C1=O,1.1
Clc1ccc(Nc2nc(-c3ccncc3)cs2)cc1,1
Oc1ccc(-c2nc(-c3ccccc3)c(-c3ccc(Oc4ccccc4)cc3)[nH]2)cc1O,0.45*
COc1cccc(NC(=O)C2c3ccccc3C(=O)N3CCc4ccccc4C23)c1 (configuration not stated),0.94
Cc1ccccc1Nc1c(-c2ccccn2)nc2ccc(Cl)cn12,0.96
CCN1CCN(C(=O)CN2C(=O)CC(C)(C)S(=O)(=O)c3ccccc32)CC1,1
CC(=O)Nc1nc(C)c(-c2csc(Nc3ccc(N)cc3)n2)s1,0.47*
NC(=O)c1oc2ccccc2c1NC(=O)c1ccc(S(=O)(=O)N2CCCc3ccccc32)cc1,0.79
Cc1oc(-c2ccc(Cl)cc2)nc1CN1CCC(C(=O)NCCc2ccc(Cl)cc2)CC1,1.1
CCN(CC)S(=O)(=O)c1ccc(C(=O)Nc2nnc(COC)o2)cc1,0.024*
Cc1nc2cc(NC(=O)c3ccc(S(=O)(=O)N4CCOCC4)cc3)ccc2s1,1.1
